In all, about 310,000 compounds went through this assay and about 3,900 (1.3%) were called active.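 Rule for the calls: active = calcium-response B-score plate-corrected more than 3 library SD below zero, starting fluorescence within 5 deviations, no agonist response on first addition; inactive = the rest.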 What follows is part of a selection rich in actives, with near analogues and random picks from the rest.

This is an account of results in PubChem BioAssay AID588676 (Johns Hopkins Ion Channel Center, 2011).

This assay deals with Mas-related G-protein coupled receptor member X1 (Homo sapiens) (UniProt Q96LB2). Briefly: antagonists of human MrgX1 receptor, primary screen, HEK293 cells, Fluo-4 calcium flux (AID 588676).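 For B-score: peak minus trough fluorescence over baseline after final BAM8-22 challenge near maximal dose.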 The note with it: Fluo-4, BAM8-22 antagonism, at 10 µM; active compounds read low. In general terms: A change in cytosolic calcium serves as a functional read-out for many receptors and channels.
Mas-related G-protein coupled receptor member X1 (Homo sapiens), sequence (Q96LB2 whole entry, looked up): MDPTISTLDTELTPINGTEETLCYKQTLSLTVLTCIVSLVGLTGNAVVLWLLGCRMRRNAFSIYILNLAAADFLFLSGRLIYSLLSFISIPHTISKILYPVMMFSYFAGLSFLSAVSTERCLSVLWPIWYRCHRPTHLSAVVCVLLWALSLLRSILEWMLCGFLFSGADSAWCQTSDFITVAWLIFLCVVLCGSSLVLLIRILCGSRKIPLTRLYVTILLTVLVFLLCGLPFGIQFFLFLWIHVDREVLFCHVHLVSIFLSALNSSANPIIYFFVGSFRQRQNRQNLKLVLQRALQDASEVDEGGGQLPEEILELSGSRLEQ
`Cc1no[n+]([O-])c1COc1ccccc1/C=C1\NC(=S)NC1=O`: the B-score result was “inactive”.

Consider `Cc1cc(NC(=O)[C@H](C)NC(=O)c2ccco2)ccc1Br`, for which the B-score result is “inactive”.

Take `CCOC(=O)C1C(=O)C=C(c2ccc(OC)cc2)CC1c1ccco1` (stereo unspecified): the B-score is -5.76 (active).

For `O=C1CCC(C(=O)N2CCCCO2)CN1Cc1cccc(C(F)(F)F)c1` (stereo unspecified), the B-score entry was “inactive”.

As to `CC(C)N(Cc1ccccc1)C(=O)COC(=O)c1ccccc1SCC(=O)N1CCCC1`, the B-score entry was “inactive”.

In the case of `COc1cc(CCC(=O)OCC(=O)Nc2cccc(S(N)(=O)=O)c2)cc(OC)c1OC`, the B-score entry is “inactive”.

For `Cc1cccc(N2C(=O)c3ccc(C(=O)Nc4cccc(C(=O)O)c4)cc3C2=O)c1`, the B-score entry is “inactive”.

Consider `CC(NC(=O)c1ccccc1F)c1cccc2ccccc12` (stereo unspecified), for which the B-score result is “inactive”.

In the case of `CCOc1ccc(C(=O)NC2CCN(S(=O)(=O)CC)CC2)cc1`, the B-score was -5.83 (active).

Turning to `O=C(NCCCN1CCOCC1)c1ccc([N+](=O)[O-])cc1[N+](=O)[O-]`, the B-score entry is “inactive”.

Turning to `COc1ccc(CC(=O)c2ccc(O)cc2O)cc1OC`, the B-score entry was “inactive”.

With `CCCCCCCCCCOC(=O)Cn1c(COc2ccc(C)cc2)[n+](C)c2ccccc21`, the B-score was -10.1 (active).

As for `COc1cc(/C=C2/SC(=S)N(Cc3ccccc3)C2=O)cc(OC)c1O`, the B-score was -7.51 (active).

Turning to `O=C(NCCCN1CCCC1=O)c1ccc(S(=O)(=O)Nc2ccccc2)cc1`, the B-score entry was “inactive”.

As to `CC(=O)c1cnn(-c2cc(Oc3ccc(F)cc3)ncn2)c1C`, the B-score result is “inactive”.

As to `Cc1ccccc1OCC(=O)Nc1nnc(S(=O)(=O)N2CCCC2)s1`, the B-score result was “inactive”.

For the molecule `CC(=O)Nc1ccc(Oc2ccc3c(c2)C(=O)NC3=O)cc1`, the B-score result was “inactive”.

Take `CN(CC(=O)NCCN1CCOCC1)S(=O)(=O)c1ccc(F)cc1`: the B-score entry was “inactive”.

Consider `O=c1c(Cl)c(NCc2ccc(F)cc2Cl)cnn1C12CC3CC(CC(C3)C1)C2`, for which the B-score result is “inactive”.

For the molecule `COc1ccc(Cl)cc1NS(=O)(=O)c1cccc(C(=O)NC2CCC(O)CC2)c1` (stereo unspecified), the B-score entry is “inactive”.

As to `CCOC(=O)c1c(NC(=O)CCl)sc(C(=O)N(CC)CC)c1C`, the B-score entry is “inactive”.

In the case of `Cc1nnc(CN(C)Cc2cn[nH]c2-c2ccc(-c3ccccc3)cc2)o1`, the B-score result was “inactive”.

As to `Cc1cccc(-n2c(Cc3cc(=O)[nH]c(=O)[nH]3)nnc2SCC(=O)Nc2cccc(C(F)(F)F)c2)c1`, the B-score entry was “inactive”.

As to `Cc1occc1C(=O)NC1CCCN(Cc2ccc(CC(C)C)cc2)C1` (stereo unspecified), the B-score entry was “inactive”.

Take `O=C(CSc1nc2ccc([N+](=O)[O-])cc2[nH]1)c1ccc(Cl)cc1`: the B-score result is “inactive”.

With `C[C@@H](NC(=O)OC(C)(C)C)c1nnc(S(=O)(=O)Cc2ccccc2)o1`, the B-score result was “inactive”.

`CCOC(=O)c1c(NC(=O)CCC(=O)NCc2ccco2)sc2c1CCCC2`: the B-score entry was “inactive”.

Turning to `CCCCn1c(=S)[nH]c2ccccc2c1=O`, the B-score entry is “inactive”.

Regarding `C#CCOCCOCCOCCNc1nc(N2CCN(C(=O)CCCCCCCCCCNC(=O)[C@H]([C@@H](C)CC)n3cc(CCCCN=C(N)N)nn3)CC2)nc(N2CCN(C(=O)CCCCCCCCCCNC(=O)[C@H](CO)n3cc(CCCSC)nn3)CC2)n1`, the B-score entry was “inactive”.

Take `COc1ccc(CCNC(=O)C2CCCN(Cc3nc(-c4cccc(Cl)c4)oc3C)C2)cc1OC` (stereo unspecified): the B-score result is “inactive”.

With `CCOC(=O)c1cc(NC(=O)SCC(=O)O)c(C)nc1C`, the B-score result is “inactive”.

Consider `CC1CC(C)CN(C(=O)CCNC(=O)Cn2cnc3ccccc3c2=O)C1` (stereo unspecified), for which the B-score entry is “inactive”.

Regarding `O=C(COC(=O)Cc1c[nH]c2ccccc12)NCCc1ccccc1`, the B-score result was “inactive”.

As for `CNC(=O)c1cccc2nc3ccccc3nc12`, the B-score entry was “inactive”.

For the molecule `O=C(COC(=O)c1cc(-c2cccs2)nn1-c1ccccc1)Nc1cc([N+](=O)[O-])ccc1Cl`, the B-score result is “inactive”.

In the case of `Cc1ccccc1N1CC(C(=O)Nc2ccc(S(=O)(=O)N3CCCC3)cc2)CC1=O` (stereo unspecified), the B-score entry is “inactive”.

On to `COc1cc(NC(=O)CN(C)S(=O)(=O)c2ccc3nc(C)sc3c2)cc(OC)c1`, for which the B-score entry was “inactive”.

`Cc1ccc(S(=O)(=O)NNC(=O)/C=C/c2cccc(F)c2)cc1`: the B-score result was “inactive”.

As for `CC(=O)C1C(c2cccc(Oc3ccccc3)c2)NC(=O)NC1(O)C(F)(F)F` (stereo unspecified), the B-score entry is “inactive”.

Turning to `O=S(=O)(ON(c1ccccc1)S(=O)(=O)c1ccccc1)c1ccccc1`, the B-score entry was “inactive”.

Turning to `COCCOC(=O)c1c(C)oc2cc(Br)c(OCC(N)=O)cc12`, the B-score entry was “inactive”.

With `O=C(c1ccccc1)N1CCN(c2ccc([N+](=O)[O-])c(NCc3ccco3)c2)CC1`, the B-score entry is “inactive”.

In the case of `CCCCN(C(=O)CCNC(=O)NC12CC3CC(CC(C3)C1)C2)c1c(N)n(CCCC)c(=O)[nH]c1=O`, the B-score result was “inactive”.

For the molecule `O=C(Cc1c(F)cccc1Cl)Nc1ccc(-n2cnnn2)cc1`, the B-score result is “inactive”.

As to `O=C(Nc1ccc(Cl)cc1)Nc1ccc(Oc2cccnc2)nc1`, the B-score is -7.03 (active).

Regarding `CN(C)S(=O)(=O)c1ccc(N2CCCC2)c(C(=O)Nc2cccc(F)c2)c1`, the B-score entry is “inactive”.

As to `Cc1ccc(SCc2cc(=O)[nH]c(N3CCCCC3)n2)cc1`, the B-score result was “inactive”.

With `Oc1c(Cl)cc(Cl)c(Cl)c1Cc1c(O)c(Cl)cc(Cl)c1Cl`, the B-score is -8.06 (active).

Consider `CCOc1ccc(NC(=O)COc2ccc(C(=O)N3CCC(C(N)=O)CC3)cc2OC)cc1`, for which the B-score is -8.23 (active).

As to `CCOc1cc(C(=O)Nc2ncccn2)cc(OCC)c1OCC`, the B-score entry was “inactive”.

With `O=C(Nc1cccc(-c2nc3ccccc3[nH]2)c1)c1ccc(C(=O)Nc2cccc(-c3nc4ccccc4[nH]3)c2)cc1`, the B-score result is “inactive”.

As to `C=CCNC(=O)c1cc(-c2ccccc2O)on1`, the B-score is -5.5 (active).

Take `Cc1nn(Cc2ccccc2)c2c1C(c1ccccc1)C(C#N)=C(N)O2` (stereo unspecified): the B-score result was “inactive”.

In the case of `CCOc1ccc(NC(=O)CSc2nc3c(c(=O)n2-c2ccccc2OC)SCC3)cc1`, the B-score entry is “inactive”.

`CC(=O)c1cccc(NC(=S)N2CCCC2)c1`: the B-score entry is “inactive”.

On to `CC(C)OCCCNc1ncnc2c1[nH]c1ccc(F)cc12`, for which the B-score was -12 (active).

Turning to `O=C(Nc1ccc(Br)cc1F)C1CC(=O)N(C2CCCCC2)C1` (stereo unspecified), the B-score is -6.01 (active).

For the molecule `CCOC(=O)[C@H]1[C@H]2COc3ccc(OC)cc3[C@@H]2N2C(=O)c3ccc(F)cc3NC(=O)[C@@]12C`, the B-score entry is “inactive”.

Take `Cc1ccc(N=C2NC(=O)/C(=C/C=C/c3ccco3)S2)cc1C`: the B-score result is “inactive”.

`Cc1cccc(C)c1NC1=NC(=S)N(c2ccc(N(C)C)cc2)C1(C)C`: the B-score entry is “inactive”.

Regarding `CC1CCC(NC(=O)CN(C)S(=O)(=O)c2ccc3c(c2)c(=O)n(C)c(=O)n3C)CC1` (stereo unspecified), the B-score result is “inactive”.

Turning to `O=C(NNC(=O)c1csc(-c2cccnc2)n1)Nc1ccc(Cl)cc1`, the B-score result was “inactive”.

On to `CNC(=O)c1csc(-c2ccccc2)n1`, for which the B-score entry is “inactive”.

In the case of `Cc1c(Br)c([N+](=O)[O-])nn1CC(=O)Nc1sc2c(c1C(=O)OC(C)C)CCC(C)C2` (stereo unspecified), the B-score result was “inactive”.

Consider `Cc1cc(=O)oc2cc(NC(=O)C3CC(=O)N(Cc4ccccc4)C3)ccc12` (stereo unspecified), for which the B-score was -7.83 (active).

Regarding `CCOc1ccccc1NC(=O)CCN1CCN(S(=O)(=O)c2ccc(OC)cc2)CC1`, the B-score is -4.98 (active).
